{"source": "PubChem BioAssay AID2315", "about": "(National Center for Advancing Translational Sciences (NCATS), 2010)", "note": "The whole screen tested about 290,000 compounds, of which about 27,000 (9.3%) were called active. The sample holds actives, similar compounds and a random draw of the others, so the mix is not that of the screen. Unmarked numbers belong to inactive results. Rule as the data show it: active = inhibition mostly above about 28% (no sharp cut-off); inactive = mostly below about 43%.", "data": [{"assay": "A qHTS for Small Molecule Inhibitors of Shiga Toxin; also: 0% is about no effect", "conditions": "Vero cells, Shiga toxin protein synthesis inhibition reporter; at 38.7 µM, stronger effect = higher value", "values": [{"smiles": "CCN1CCN(C(=O)Cn2nc(C)n3c(cc4c(OC)cccc43)c2=O)CC1", "inhibition": "-14.6%"}, {"smiles": "Cc1cc(N/N=C/c2ccccc2F)c2ccccc2n1", "inhibition": "26.9%"}, {"smiles": "COc1ccccc1N=C(C)C1=C(O)COC1=O", "inhibition": "-4.84%"}, {"smiles": "COc1cccc(OCC(O)CNC(=O)c2oc3c(C)c(C)ccc3c2C)c1", "note": "(stereo not given)", "inhibition": "-9.45%"}, {"smiles": "CC(OC(=O)CN1C(=O)COc2ccccc21)C(=O)NCc1ccc(F)cc1", "note": "(stereo not given)", "inhibition": "-12.1%"}, {"smiles": "Cc1nn(-c2ccccc2)c2c1c(C)c(CCC(=O)NCC1CCCO1)c(=O)n2C", "note": "(stereo not given)", "inhibition": "-2.28%"}, {"smiles": "COc1ccccc1Nc1cc(C(=O)NCCCN(C)C2CCCCC2)c2ccccc2n1", "inhibition": "-10.8%"}, {"smiles": "COc1cc(NC(=O)c2ccc3c(c2)OCO3)ccc1NC(=O)c1cccs1", "inhibition": "55.9% (active)"}, {"smiles": "Nc1nonc1-n1nnc(C(=O)N/N=C\\c2ccncc2)c1CN1CCCCC1", "inhibition": "-10.8%"}, {"smiles": "O=C(CSc1nccc(=O)[nH]1)Nc1ccc(N2CCOCC2)c(Cl)c1", "inhibition": "-5.56%"}, {"smiles": "CCn1c(CC(=O)Nc2ccccc2C)nnc1SCC(=O)NC1=NCCS1", "inhibition": "2.84%"}, {"smiles": "Cn1cccc1/C=N/NC(=O)c1ccc(OC(F)(F)C(F)F)cc1", "inhibition": "33.1% (active)"}, {"smiles": "CC(=O)N[C@@H](C)C(=O)N1CCC(n2nccc2NC(=O)CCCc2ccccc2)CC1", "inhibition": "57.5% (active)"}, {"smiles": "CCCCNC(=O)CN1C(=O)NC(Cc2ccccc2)(Cc2ccccc2)C1=O", "inhibition": "2.69%"}, {"smiles": "COc1ccc(C(CNCC(=O)Nc2ccccc2F)N(C)C)cc1", "note": "(stereo not given)", "inhibition": "7.34%"}, {"smiles": "CCSc1nsc(NC(=O)Nc2cccc(C(C)=O)c2)n1", "inhibition": "41.5% (active)"}, {"smiles": "Cc1c(Cl)cccc1NC(=O)NCc1ccc(C)n1C", "inhibition": "-6.17%"}, {"smiles": "CC(=O)c1cccc(NC(=O)c2ccncc2)c1", "inhibition": "-0.119%"}, {"smiles": "O=C(CSc1cccc[n+]1[O-])c1ccc(-c2ccccc2)cc1", "inhibition": "142% (active)"}, {"smiles": "Cc1ccc(N(C(=O)Cc2cccs2)C(C(=O)NCC2CCCO2)c2ccncc2)cc1", "note": "(stereo not given)", "inhibition": "59.4% (active)"}, {"smiles": "O=C(CN1CCN(c2ccccc2)CC1)Nc1ccc(F)cc1", "inhibition": "2.65%"}, {"smiles": "COc1ccc(-c2csc(NC(=O)COC(=O)Cc3ccc(Cl)cc3Cl)n2)cc1", "inhibition": "64% (active)"}, {"smiles": "CNC(=S)N/N=C1\\C2CN3CCN(C2)CC1(c1ccccc1)C3", "inhibition": "14%"}, {"smiles": "CSCC[C@H](NC(=O)N1CCn2c1nc1ccccc12)C(=O)NC1CCCCC1", "inhibition": "21.5%"}, {"smiles": "COc1ccc(-n2ncc3c2CC(C)(C)CC3NC(=O)CCc2c(C)noc2C)cc1", "note": "(stereo not given)", "inhibition": "27.2%"}, {"smiles": "COCC1CCCN(Cc2cn[nH]c2-c2cc3ccccc3o2)C1", "note": "(stereo not given)", "inhibition": "56.9%"}, {"smiles": "COc1ccc(OC)c(C(O)c2nc3ccccc3n2C)c1", "note": "(stereo not given)", "inhibition": "-12.2%"}, {"smiles": "CC(=O)Oc1ccc2c(c1)C(=O)c1ccccc1C2=O", "inhibition": "49.5%"}, {"smiles": "CN(Cc1nc2ccc(F)cc2[nH]1)Cc1nc(CC2CC2)no1", "inhibition": "48% (active)"}, {"smiles": "O=C(c1cc2nc(-c3ccccc3)cc(-c3ccccc3)n2n1)N1CCC2(CC1)OCCO2", "inhibition": "10.6%"}, {"smiles": "O=C(/C=C/c1ccc2c(c1)OCO2)NCc1cn2cc(Cl)ccc2n1", "inhibition": "21.3%"}, {"smiles": "CCOC(=O)C(=O)Nc1nc(-c2ccccc2)c(CC)s1", "inhibition": "-12%"}, {"smiles": "COc1cc(Cl)ccc1OCc1cc(C(=O)N2CC[C@@H]3CCCC[C@H]3C2)no1", "inhibition": "120% (active)"}, {"smiles": "Cc1ccc2cc(/C=N/Nc3ccc(C(=O)O)cc3)c(Cl)nc2c1", "inhibition": "51.3% (active)"}, {"smiles": "COc1ccc(Cl)cc1-n1c(=S)sc2c(=O)n(-c3ccc(F)cc3)c(SCC(=O)O)nc21", "inhibition": "19.4%"}, {"smiles": "N#Cc1nc(Cc2ccccc2)oc1NCCc1ccccc1", "inhibition": "64.7% (active)"}, {"smiles": "Cc1nn(C)cc1C(=O)NNC(=S)Nc1ccc(Cl)cc1", "inhibition": "3.52%"}, {"smiles": "CC(=O)c1sc(N/N=C\\c2ccc(C)cc2)nc1C", "inhibition": "72.3% (active)"}, {"smiles": "COc1ccc(-c2cc(C(=O)NCCCN3CCOCC3)no2)cc1", "inhibition": "20%"}, {"smiles": "CC[C@@H](C)[C@H](NC(=O)CCc1c(C)c2cc3c4c(oc3c(C)c2oc1=O)CCCC4)C(=O)O", "inhibition": "22.3%"}, {"smiles": "COC(=O)c1ccc(CNC(=O)C2CCC(=O)N(Cc3ccccn3)C2)cc1", "note": "(stereo not given)", "inhibition": "-9.5%"}, {"smiles": "Cc1c(C(=O)N2CCCc3ccccc32)oc2ccccc12", "inhibition": "33.8%"}, {"smiles": "CCOc1ccc(NC(=O)C2CCN(C(=O)N3CCOc4ccccc43)CC2)cc1", "inhibition": "7.11%"}, {"smiles": "CNC[C@H](CC1CCCCC1)NC[C@H](NCCC1CCCC1)[C@H](C)O", "inhibition": "-0.811%"}, {"smiles": "CC(C)(C)OC(=O)NNc1c2ccccc2nc2ccccc12", "inhibition": "77%"}, {"smiles": "O=C(COC(=O)c1n[nH]c2ccccc12)NCc1ccccc1", "inhibition": "-4.54%"}, {"smiles": "COCCN1CCn2c(nc3cc(NS(C)(=O)=O)ccc32)C1", "inhibition": "-2.98%"}, {"smiles": "O=C1CCN(Cc2ccc([N+](=O)[O-])cc2)CCN1[C@H](CO)Cc1ccccc1", "inhibition": "-0.762%"}, {"smiles": "Cc1ccc(-n2c(C)nnc2SCC(=O)NC2CC2)cc1", "inhibition": "-29.3%"}, {"smiles": "Cc1c(C(=O)N(C)CCc2cnn(C)c2)oc2c(F)cccc12", "inhibition": "2.81%"}, {"smiles": "Cc1nn(CC(=O)N2CCCCC2)c(=O)c2nn(-c3ccccc3)c(C)c12", "inhibition": "-2.2%"}, {"smiles": "Cc1ccc(-n2ncc(C(=O)NC3CC3)c2C2CCN(C(=O)OC(C)(C)C)CC2)c(C)c1", "inhibition": "16.2%"}, {"smiles": "Cc1cc(C)nc(NC(=O)C(C)N2C(=O)c3ccccc3C2=O)n1", "note": "(stereo not given)", "inhibition": "-5.77%"}, {"smiles": "CSCCNC(=O)c1ccc2nc(Cc3ccccc3F)oc2c1", "inhibition": "49.7% (active)"}, {"smiles": "CCc1cc(C(c2ccccc2OC)N2CCOCC2)c(NC(=O)c2ccccc2)s1", "note": "(stereo not given)", "inhibition": "33.3%"}, {"smiles": "O=C1CCN(Cc2ccccc2)CCN1[C@H](CSc1ccccc1)c1ccccc1", "inhibition": "11%"}, {"smiles": "O=C(CSCc1cccs1)N1CCCC1", "inhibition": "55.4% (active)"}, {"smiles": "COc1ccc(C2(O)C(=O)Nc3ccccc32)cc1", "note": "(stereo not given)", "inhibition": "-10.8%"}, {"smiles": "COc1cccc(NC(=S)N(Cc2ccc(C)cc2)Cc2ccccn2)c1", "inhibition": "-9.99%"}, {"smiles": "COC(=O)C1CCN(C(=O)c2ccc3oc(Cc4ccc(Cl)cc4)nc3c2)CC1", "inhibition": "-23.6%"}, {"smiles": "O=C(CN1CCN(c2ccccn2)CC1)Nc1ccc(Br)cc1", "inhibition": "-9.75%"}, {"smiles": "C=CCNc1nc(Nc2ccc(Cl)cc2)nc(OC)n1", "inhibition": "71.3% (active)"}, {"smiles": "COc1ccc(Cl)cc1NS(=O)(=O)c1cccc(C(=O)NCC2CCCO2)c1", "note": "(stereo not given)", "inhibition": "-3.5%"}, {"smiles": "C=CCN1C(=NC(=O)COc2ccccc2)SC2CS(=O)(=O)CC21", "note": "(stereo not given)", "inhibition": "-9.63%"}, {"smiles": "O=C(Cc1cccc2ccccc12)NNC(=O)Nc1ccc(Cl)cc1", "inhibition": "62.1%"}, {"smiles": "COc1ccccc1CCNS(=O)(=O)c1cn(C)nc1C", "inhibition": "-8.83%"}, {"smiles": "CN(CC1CCCO1)S(=O)(=O)c1ccc(C(=O)Nc2ccc([N+](=O)[O-])cc2)cc1", "note": "(stereo not given)", "inhibition": "14%"}, {"smiles": "CCOc1ccc(NC(=S)N2CCCCCC2)cc1", "inhibition": "29.7%"}, {"smiles": "CCOc1ccccc1Nc1ccc2nonc2c1[N+](=O)[O-]", "inhibition": "-7.22%"}, {"smiles": "CCOC(=O)N1CCC(N2Cc3cccc(C(=O)Nc4c(C)cccc4CC)c3C2=O)CC1", "inhibition": "3.74%"}, {"smiles": "CN(C)c1ccc(NC(=O)CN2C3CCCC2CC(NC(=O)c2ccccc2)C3)cc1", "note": "(stereo not given)", "inhibition": "27.2%"}, {"smiles": "Cn1c(=O)c2ccccc2n(CC(=O)Nc2ccc3c(c2)OCCO3)c1=O", "inhibition": "-7.05%"}, {"smiles": "COc1ccccc1CCNC(=O)c1cnccn1", "inhibition": "10.7%"}, {"smiles": "CCOC(=O)CSc1nnc(CNc2ccc(F)cc2)o1", "inhibition": "-20.4%"}, {"smiles": "CCOC(=O)c1ccc(NC(=S)Nc2cc(C)cc(C)n2)cc1", "inhibition": "-12.4%"}, {"smiles": "Cc1ccc(S(=O)(=O)N2CCN=C2SCc2c(F)cccc2Cl)cc1", "inhibition": "-2.63%"}, {"smiles": "COc1ccc(NC(=O)C2CCCN(S(=O)(=O)c3cccc4cccnc34)C2)cc1", "note": "(stereo not given)", "inhibition": "-1.64%"}, {"smiles": "COc1ccccc1CNS(=O)(=O)c1c(C)[nH]c(C)c1C(=O)N1CCCCC1", "inhibition": "2.2%"}, {"smiles": "COCCCC1CCN(C(=O)C2CCC(=O)N(C3CCCCCC3)C2)CC1", "note": "(stereo not given)", "inhibition": "-6.64%"}, {"smiles": "Cc1cccc(NC(=O)c2cccnc2Cl)n1", "inhibition": "21.6%"}, {"smiles": "Cc1c(C(=O)N2CC(C)OC(C)C2)sc2nc(-c3ccccc3)cn12", "note": "(stereo not given)", "inhibition": "64.7% (active)"}, {"smiles": "COC(=O)C1(C)NC(c2ccccc2OC)C2C(=O)N(c3ccccc3)C(=O)C21", "note": "(stereo not given)", "inhibition": "-11.2%"}, {"smiles": "Cc1nonc1C1CCCN1C(=O)c1cc(COc2cccc(C(F)(F)F)c2)on1", "note": "(stereo not given)", "inhibition": "23.7%"}, {"smiles": "COc1ccc(N=Nc2ccc(O)c(P(=O)(c3ccccc3)c3ccccc3)c2)cc1", "inhibition": "-5.57%"}, {"smiles": "O=C(Nc1ccccc1C(=O)NCC1CCCO1)c1ccccc1F", "note": "(stereo not given)", "inhibition": "17.2%"}, {"smiles": "Cc1nc(SCC(=O)Nc2cc(C)on2)c2c(C)c(C)sc2n1", "inhibition": "12.3%"}, {"smiles": "Cc1ccc(C(=O)c2c(NC(=O)c3ccncc3)sc3c2CCCC3)cc1", "inhibition": "-0.844%"}, {"smiles": "CCOC(=O)CCCN1CC(O)=C(c2nc3ccccc3s2)C1=N", "inhibition": "21.6%"}, {"smiles": "CC(C)=N/N=C1/NC(=O)C(Cc2ccccc2)S1", "note": "(stereo not given)", "inhibition": "-7.41%"}, {"smiles": "CCCCc1nc2cc(C(=O)NCCc3cnn(C)c3)ccc2o1", "inhibition": "36.3% (active)"}, {"smiles": "O=C(c1cc2cc(Br)cc(Br)c2oc1=O)N1CCOCC1", "inhibition": "11.8%"}, {"smiles": "CC(C)[C@@H](C(=O)O)N(Cc1cccc(CN([C@H](C(=O)O)C(C)C)S(C)(=O)=O)c1)S(C)(=O)=O", "inhibition": "-4.11%"}, {"smiles": "Cc1cccc(CC(=O)N2CCN=C2SCc2ccc([N+](=O)[O-])cc2)c1", "inhibition": "2.92%"}, {"smiles": "NC(=O)C(Cc1ccccc1)NC(=O)C12CC3CC(CC(C3)C1)C2", "note": "(stereo not given)", "inhibition": "-10.9%"}, {"smiles": "N#CC1=C(N)N(c2ccccc2)C2=C(C(=O)CCC2)C1c1ccccc1", "note": "(stereo not given)", "inhibition": "20.9%"}]}]}
